Our source for the Potency and activity, negative = cell killing values is PubChem BioAssay (NCATS).

Values joined by “and” are separate entries in the source; they are usually repeats but may differ in a detail not shown here. Equal entries are not always repeated. Results filed as inconclusive are left out. The source holds several records for some structures; these can differ, active in one and inactive in another. A number with no mark means an inactive call. Active and inactive are the calls of the source. Calls come from the whole dose curve; as a rule, active = well fitted curve in the direction sought with a large enough effect; inconclusive = small, poorly fitted or top-dose-only effect, or another doubt; inactive = no such curve, though single readings can be large; an effect the other way counts as inactive or inconclusive.

Assay [1] concerns Es-2. As to the kind of experiment: Primary qHTS to identify gynecologic anti-cancer compounds using libraries of approved drugs and bioactive compounds (AID 1345084). Note: nearly all actives have a fitted effect of over 55% in size. The note with it: Gynecologic cancer cell panel viability, ATPlite luminescence, 48 h; series mostly up to 57.5 µM. The method, boiled down: (§1)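 Measured: luminescence after ATPlite addition (15 min, RT). Exposure: 48 h, 37 C, 5% CO2.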
A general note: In qHTS, concentration-response curves come from the screen itself.

The test system of assay [2] is HeLa. Described as above. Particulars: Gynecologic cancer cell panel viability, ATPlite luminescence, 48 h; series mostly up to 57.5 µM. The method, boiled down: as §1
For orientation: ATP-based viability assays read luminescence as a measure of living cells.

The subject of assay [3] is Hek293T. The assay is described as above. Particulars: Gynecologic cancer cell panel viability, ATPlite luminescence, 48 h, control line for the selectivity index; series mostly up to 57.5 µM. Put shortly:
as §1

For assay [4], the system named is JEG-3. Described as above. The note with it: Gynecologic cancer cell panel viability, ATPlite luminescence, 48 h; series mostly up to 57.5 µM. The method, boiled down:
as §1

Assay [5] deals with OV90. The description is as above. Particulars: Gynecologic cancer cell panel viability, ATPlite luminescence, 48 h; series mostly up to 57.5 µM. Put shortly: as §1
The subject of assay [6] is PA-1. Described as above. The note with it: Gynecologic cancer cell panel viability, ATPlite luminescence, 48 h; series mostly up to 57.5 µM. Put shortly:
as §1

Assay [7] deals with Tov-21-G. The assay is described as above. The note with it: Gynecologic cancer cell panel viability, ATPlite luminescence, 48 h; series mostly up to 57.5 µM. The method, boiled down:
as §1

In assay [8] the test system is Tov112D. The description is as above. The note with it: Gynecologic cancer cell panel viability, ATPlite luminescence, 48 h; series mostly up to 57.5 µM. Put shortly: as §1
Assay [9] in a line: Drug repurposing screens with cells derived from glioblastoma tumor samples (AID 1345199). Note: nearly all actives have a fitted effect of over 40% in size. Note: potency is the fitted concentration of half-maximal effect. Particulars: GBM patient neurospheres viability, ATP luminescence, 48 h. The method, boiled down:
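Four patient lines of CD133+ GBM neurospheres were screened at several concentrations; hits were retested in those lines plus three slower-growing GBM lines, using 48-hour treatment and ATP-based viability.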

Assay [10] deals with SKOV3. As to the kind of experiment: Primary qHTS to identify gynecologic anti-cancer compounds using libraries of approved drugs and bioactive compounds (AID 1345084). Note: nearly all actives have a fitted effect of over 55% in size. Particulars: Gynecologic cancer cell panel viability, ATPlite luminescence, 48 h; series mostly up to 57.5 µM. Put shortly:
as §1

The mark [11] stands for this setting: at 20 µM (top of the series), tumour line C.
The mark [12] stands for this setting: at 21.2 µM (top of the series), tumour line B.
[13] abbreviates: at 21.2 µM (top of the series), tumour line D.
Where [14] appears, read: at 45.9 µM (top of the series), tumour line B.
Setting [15] is: at 45.9 µM (top of the series), tumour line D.
Setting [16] is: at 46.1 µM (top of the series), tumour line C.
Where [17] appears, read: at 21.3 µM (top of the series), tumour line A.
[18] abbreviates: at 46 µM (top of the series), tumour line A.
% is set by controls: 0 for no effect and ±100 for the full control effect.

Turning to `Cc1cc(=O)oc2cc(O)ccc12`, the Potency result in assay [1], in assay [2], in [3], in [4], in assay [5] and in assay [6] was “inactive” throughout. Besides, the Potency result in [7] and in [8] was “inactive” each time. Further, the activity, negative = cell killing in assay [9] (setting [11]) is -8.91%; in assay [9] (setting [12]), -9.65%; in [9] (setting [13]), -8.02%.
Take `CN(C)C(=O)COC(=O)Cc1ccc(OC(=O)c2ccc(N=C(N)N)cc2)cc1`: the Potency result in assay [1], in assay [2], in [3], in assay [4], in [5] and in [6] was “inactive” each time. Moreover, the Potency result in [7] and in assay [8] was “inactive” throughout. Further, the activity, negative = cell killing in assay [9] (setting [14]) is -12.3%; in assay [9] (setting [15]), 2.44%; in [9] (setting [16]), -19.5%.
As to `COc1cc(OC)c(C(=O)CCCN2CCCC2)c(OC)c1`, the Potency entry in assay [1], in assay [2], in assay [3], in assay [4], in [5] and in assay [6] was “inactive” throughout. Moreover, the Potency entry in assay [10], in assay [7] and in [8] was “inactive” each time. Further, the activity, negative = cell killing was 0.201% in assay [9] (setting [11]), -11.8% in assay [9] (setting [12]), -17.1% in assay [9] (setting [13]) and -24.2% in [9] (setting [17]).
Consider `Cc1nc2n(c(=O)c1CCN1CCC(c3noc4cc(F)ccc34)CC1)CCCC2`, for which the Potency result in assay [1], in assay [2], in [3], in assay [4], in assay [5] and in [6] was “inactive” in each case. Besides, the Potency result in assay [10], in [7] and in assay [8] was “inactive” in each case. The activity, negative = cell killing in assay [9] (setting [14]) is -28.4%; in [9] (setting [16]) it was -9.67%. For the same molecule, the Potency in assay [9] (tumour line A) was 3.55 µM (active); in assay [9] (tumour line D) it was 11.2 µM (active).
Regarding `CCC1=C(C)CN(C(=O)NCCc2ccc(S(=O)(=O)NC(=O)NC3CCC(C)CC3)cc2)C1=O` (stereo not drawn), the Potency result in assay [1], in assay [2], in assay [3], in [4], in [5] and in assay [6] was “inactive” throughout. The Potency entry in assay [7] and in assay [8] was “inactive” in each case. For the same molecule, the results for the activity, negative = cell killing in assay [9] (setting [14]), in [9] (setting [15]) and in [9] (setting [16]) were 4.42%, -28.4% and -8.33%, respectively.
With `Cc1ccc(C)c(OCCCC(C)(C)C(=O)O)c1`, the Potency result in [1], in assay [2], in assay [3], in [4], in assay [5] and in assay [6] was “inactive” each time. Besides, the Potency result in assay [10], in assay [7] and in assay [8] was “inactive” each time. For the same molecule, the activity, negative = cell killing in assay [9] (setting [14]) is -12.7%; in assay [9] (setting [15]), -0.928%; in assay [9] (setting [18]) it was -17.6%; in assay [9] (setting [16]), -8.64%.
As for `Nc1cc(C(Cl)=C(Cl)Cl)c(S(N)(=O)=O)cc1S(N)(=O)=O`, the Potency result in assay [1], in [2], in assay [3], in assay [4], in assay [5] and in assay [6] was “inactive” each time. The Potency result in [10], in [7] and in [8] was “inactive” each time. Further, the activity, negative = cell killing in assay [9] (setting [11]) was -2.9%; in [9] (setting [12]) it was -5.37%; in assay [9] (setting [13]), -20.2%; in [9] (setting [17]), -22%; in [9] (setting [14]), -15.5%; in [9] (setting [15]), 2.04%. Further, the activity, negative = cell killing in assay [9] (setting [16]) is 10.7%.
Consider `CNC[C@H](O)c1ccc(O)c(O)c1`, for which the Potency entry in assay [1], in [2], in [3], in assay [4], in assay [5] and in [6] was “inactive” in each case. Moreover, the Potency result in [10], in [7] and in assay [8] was “inactive” throughout. Besides, the activity, negative = cell killing is -6.05% in assay [9] (setting [14]), -9.08% in assay [9] (setting [15]), -12.1% in assay [9] (setting [18]) and -9.48% in assay [9] (setting [16]).
For the molecule `CN(C)c1ccc(O)c2c1C[C@H]1C[C@H]3[C@H](N(C)C)C(=O)C(C(N)=O)=C(O)[C@@]3(O)C(=O)C1=C2O`, the Potency entry in [1], in assay [2], in assay [3], in assay [4], in assay [5] and in assay [6] was “inactive” in each case. The Potency entry in assay [10], in assay [7] and in assay [8] was “inactive” each time. Besides, the activity, negative = cell killing was -8.81% and -14.2% and -8.47% in [9] (setting [14]); -14.6% and -28.5% and -14.2% in [9] (setting [15]); -27.3% and -18.4% in [9] (setting [18]); -26.9% and -29.7% in assay [9] (setting [16]).
As for `CC1Cc2ccccc2N1NC(=O)c1ccc(Cl)c(S(N)(=O)=O)c1` (stereo not drawn), the Potency entry in assay [1], in assay [2], in [3], in [4], in [5] and in assay [6] was “inactive” each time. Further, the Potency entry in [10], in assay [7] and in [8] was “inactive” each time. Besides, the activity, negative = cell killing in assay [9] (setting [11]) is 27.9%; in assay [9] (setting [12]), -2.89%; in assay [9] (setting [13]) it was 1.12%; in assay [9] (setting [14]) it was 9.62%; in [9] (setting [15]), -0.642%; in assay [9] (setting [16]), 0.368%.
Take `O=C(NC(Cc1cc(=O)[nH]c2ccccc12)C(=O)O)c1ccc(Cl)cc1` (stereo not drawn): the Potency result in [1], in [2], in assay [3], in assay [4], in assay [5] and in assay [6] was “inactive” each time. The Potency result in [10], in assay [7] and in assay [8] was “inactive” each time. In addition, the activity, negative = cell killing is -5.33% in assay [9] (setting [14]), 4.89% in assay [9] (setting [15]), -9.81% in [9] (setting [18]) and -15.5% in [9] (setting [16]).
For `Cc1nccn1CC1CCc2c(c3ccccc3n2C)C1=O` (stereo not drawn), the Potency result in assay [1], in assay [2], in [3], in assay [4], in assay [5] and in assay [6] was “inactive” in each case. The Potency entry in [10], in assay [7] and in assay [8] was “inactive” throughout. In addition, the activity, negative = cell killing in assay [9] (setting [11]) was -25.3%; in assay [9] (setting [12]), -23.2%; in assay [9] (setting [14]), -6.55%; in assay [9] (setting [15]) it was -25.8%; in assay [9] (setting [16]) it was -22.8%. Also, the Potency in [9] (tumour line A) is 11.2 µM (active).
As to `CC(=O)NC[C@H]1CN(c2ccc(N3CCOCC3)c(F)c2)C(=O)O1`, the Potency entry in [1], in [2], in [3], in assay [4], in assay [5] and in assay [6] was “inactive” throughout. For the same molecule, the Potency result in assay [10] and in [8] was “inactive” in each case. Besides, the figures for the activity, negative = cell killing in assay [9] (setting [14]), in [9] (setting [15]) and in assay [9] (setting [16]) were -14.6%, -26.2% and 15.8%, respectively.
